# From the supplement of paper PMC3334620
# Whole data set: some 33,000 sequences, median “E-score (-0.5 to 0.5)” near -0.01, cut for the highest 2% near 0.26. Shown is part of a subset that was picked to be rich in the highest values.
# Target: Ste12 (UniProt P13574)
# Assay: PBM E-score (8-mer binding enrichment) (E-score (-0.5 to 0.5)); higher = stronger / more preferred TF binding
# Conditions: protein concentration: 200 nM; construct: GST-DNA-binding domain
# Procedure: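 Universal 'all 10-mer' protein binding microarrays (Agilent AMADID 015681) probed with GST-tagged S. cerevisiae TFs (full-length or DBD) made by in vitro transcription/translation (PURExpress), about 100-200 nM. Bound TF was detected with fluorescent anti-GST. Each ungapped 8-mer (which stands for itself and its reverse complement) is scored by the PBM enrichment score (E-score), a modified Wilcoxon-Mann-Whitney statistic from -0.5 to +0.5, computed with the Universal PBM Analysis Suite. Scale: above 0.35 generally sequence-specific binding.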
# UniProt P13574, sequence (P13574 whole entry): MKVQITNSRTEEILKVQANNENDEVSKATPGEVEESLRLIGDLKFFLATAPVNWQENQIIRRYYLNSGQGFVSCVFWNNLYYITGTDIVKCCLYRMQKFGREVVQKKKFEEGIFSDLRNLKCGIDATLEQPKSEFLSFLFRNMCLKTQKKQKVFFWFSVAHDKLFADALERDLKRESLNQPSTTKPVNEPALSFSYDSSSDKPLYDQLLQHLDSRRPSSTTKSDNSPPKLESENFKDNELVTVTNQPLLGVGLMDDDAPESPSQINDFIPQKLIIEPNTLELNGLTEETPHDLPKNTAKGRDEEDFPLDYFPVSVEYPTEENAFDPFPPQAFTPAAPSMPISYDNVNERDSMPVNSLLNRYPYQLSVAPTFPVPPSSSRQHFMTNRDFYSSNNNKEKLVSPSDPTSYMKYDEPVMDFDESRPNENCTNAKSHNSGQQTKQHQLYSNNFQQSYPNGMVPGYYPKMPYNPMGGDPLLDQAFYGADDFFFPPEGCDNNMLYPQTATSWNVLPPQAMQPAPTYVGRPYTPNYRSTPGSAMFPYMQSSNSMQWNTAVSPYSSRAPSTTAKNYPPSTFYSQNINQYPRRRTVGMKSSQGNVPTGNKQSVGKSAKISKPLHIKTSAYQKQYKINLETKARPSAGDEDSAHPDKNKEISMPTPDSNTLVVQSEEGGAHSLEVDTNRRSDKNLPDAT
row,Sequence,PBM E-score
1,CGTTTCTA,0.166
2,CACTTTGA,-0.032
3,CCCTCCAC,-0.0433
4,AAGTAGTG,-0.075
5,GTGTGAAC,0.169
6,ACCGCCCG,-0.057
7,CGGCCCCG,0.0097
8,TTAACGAA,0.262
9,ATTGGGAA,0.0116
10,CAAACAAA,0.149
11,CTAAAACA,0.355
12,AATTAATA,0.359
13,CAGCCATC,-0.0408
14,AGGCGGGG,0.269
15,CTAGTACA,0.0611
16,TTTATAAA,0.271
17,ACGTTACA,0.164
18,AGTGGTAT,-0.0443
19,AATTGAAT,0.131
20,AAAACCTC,0.207
21,AAAAATCC,0.178
22,AATTTTGA,0.145
23,CGTTTTTA,0.165
24,ACCACCGG,-0.0277
25,AGAAACAG,0.0492

row,Sequence,PBM E-score
1,AAATTTAT,0.263
2,CGCTAGTC,-0.27
3,AACAGCGC,-0.0225
4,CGCGTTTC,0.234
5,GCTGAAAC,0.485
6,GACGCACC,-0.00732
7,GTGGGGTA,0.302
8,GTTTTGAA,0.189
9,GTTGAAAA,0.206
10,ACGCTCGG,-0.0861
11,CGCGGGAC,0.012
12,AAGTAACG,0.141
13,CCTAATGA,0.13
14,AAAAACGA,0.272
15,AGTGAGCG,-0.176
16,AAGTAAAC,0.0949
17,CAGCAGCC,-0.0193
18,ATGGCCGC,-0.0598
19,GTAAAAAC,0.206
20,AGTCCACA,-0.173
21,CGGGAGTC,-0.12
22,AAACCCAA,0.349
23,TCCACAAA,0.14
24,CGGACCAA,-0.096
25,GGTTTTAA,0.298

row,Sequence,PBM E-score
1,ATTATCCG,0.294
2,AAGAATGA,0.209
3,CAGCTTAC,0.0225
4,ACTCCTAA,-0.0995
5,CGCGGGAA,0.161
6,GAAAAAGA,0.241
7,ACAAAGCA,0.29
8,GATAAACA,0.096
9,CATTGACG,0.0435
10,CTGTGAGA,-0.0675
11,CTAACCAA,0.186
12,ACGCAGGG,-0.0649
13,GCCTTCCC,-0.0772
14,AGCGGCTC,-0.0004
15,ATAATACC,0.161
16,AGAAACAC,0.121
17,GGATTGCA,0.117
18,CCAAGAAA,0.0914
19,GAGAGAGA,-0.0897
20,TACCAAAA,0.204
21,TCAAACCA,0.278
22,CTCGTGAC,0.0961
23,GACTACTC,-0.0788
24,AATCCAAA,0.14
25,GCGATTTA,0.0399

row,Sequence,PBM E-score
1,ATTGCGAG,0.127
2,CTTAGGGA,-0.316
3,AAATCTGA,0.266
4,GCATGATA,0.0794
5,ATTGTTTG,0.184
6,CAAGGAGG,-0.075
7,AGTATGGG,-0.0937
8,CTGTGAAG,0.00467
9,GAAATGAA,0.331
10,CAAAAATG,0.182
11,GCGTTTCC,0.0828
12,ACTAGAAA,0.244
13,TAATGATA,0.272
14,ATGATAAA,0.209
15,CGCTCGAA,-0.0852
16,CTCCCCTC,0.28
17,TTCTGAAA,0.365
18,ACCGTGCT,-0.08
19,CTTATTTA,0.171
20,CTATATAA,0.174
21,CTCATTAA,0.111
22,ATTAAAGC,0.0638
23,AATTTACC,0.137
24,TTATATAA,0.176
25,AAACGCGG,0.264

row,Sequence,PBM E-score
1,AACAAAAT,0.11
2,CTTAAAAA,0.22
3,GAAATACA,-0.00127
4,ACATTTAG,-0.0629
5,CTCACAGA,0.00059
6,ACTTTCAC,0.139
7,CTCTGAAG,-0.104
8,GGTCCAGA,-0.0878
9,CACCATCG,-0.197
10,ATGAAATC,0.185
11,AAGCGGTA,0.0316
12,CCTGTCGA,-0.122
13,ATGTAACA,0.288
14,AAAACACC,0.213
15,GGAAATAA,0.284
16,AAAAATTA,0.326
17,TAGCTGGA,-0.0515
18,ATAAAAGA,0.0538
19,TTAACAAA,0.246
20,CCTTTTTA,0.051
21,ATCTCAAT,0.0795
22,AAAGATAT,0.273
23,ACTGGGAA,0.0846
24,CACTTCAG,-0.198
25,CAAACATG,0.179

row,Sequence,PBM E-score
1,AATGTAAA,0.269
2,CGGAATAC,0.134
3,ATTTTTGG,0.183
4,AAAGGTTC,-0.154
5,CAATCCCG,0.321
6,GGGGCTAA,-0.0575
7,ACAAAAAA,0.311
8,ATAAGCCC,-0.0186
9,CCGCGCGA,0.169
10,ATCGCGAT,0.0912
11,CTACGCTC,-0.00605
12,CCCTGAGG,-0.213
13,GTCGCGAC,0.389
14,ATCTCTCG,-0.0464
15,ATCTAAAC,0.127
16,AGTGAACG,-0.109
17,CCGCAAGC,-0.226
18,AACATTAA,0.301
19,CAATGCAC,-0.042
20,GCTTACTA,0.00559
21,ATAGACGC,0.0365
22,ATGTAACC,0.143
23,ACCTTGGA,-0.197
24,ACCCGTCC,-0.0354
25,CAACTGAA,0.201

row,Sequence,PBM E-score
1,AATCGCCG,-0.0024
2,ATGAAAAG,-0.0787
3,ATGATGGG,-0.0865
4,ATGGAAAC,0.263
5,GGTTAAAA,0.256
6,TGTTTCAA,0.484
7,AAATGAAG,0.257
8,GTCGCTTA,-0.193
9,ATGATACC,0.0159
10,CTCTGAAC,-0.092
11,TCATACCA,-0.0469
12,ATCGAGCC,-0.0583
13,ATCAATTG,0.154
14,ATGTCTAA,0.0254
15,AACGTCAG,-0.155
16,AAAAGGAA,0.188
17,CGGCTGAA,-0.0336
18,GGAACTAC,-0.105
19,GATTTTAA,0.201
20,CGAATCCG,0.0624
21,CATCCAGA,-0.00655
22,ACTGACAA,0.0676
23,GAAACGAA,0.367
24,CGGATAAA,0.149
25,TGTAAAAA,0.334

row,Sequence,PBM E-score
1,CGTCACCC,0.0725
2,GTGTTTCA,0.489
3,CCCGCCGC,0.31
4,GGATTTAA,0.243
5,CCACAAGG,-0.107
6,TCCACAGA,0.124
7,ATGGGAAT,-0.202
8,CCATGGCG,-0.0357
9,GTTCAGTA,-0.0836
10,CTACCCTC,-0.0776
11,AATATTAA,0.327
12,ATAAACTA,0.211
13,AACGATCT,0.153
14,AAGATGAA,0.18
15,GTTACAAC,0.289
16,TAACGAAA,0.298
17,GGGGCGTA,0.282
18,GATCGATA,0.0823
19,CAAAAGTG,0.00054
20,AACGTCCG,-0.102
21,ATCCAATG,-0.165
22,GGCCAAAA,0.0718
23,TGTTGAAA,0.311
24,AGCGCTAC,-0.0647
25,ACTTGAGA,0.142

row,Sequence,PBM E-score
1,CGTCGCGC,0.00057
2,GGTTCAAA,0.195
3,CCATACCC,0.128
4,AAGACCTA,-0.0739
5,AAAAAGAT,0.271
6,CTTGTTAC,0.129
7,AGGCCTAG,-0.218
8,ATTACAAA,0.165
9,TCCATAAA,0.11
10,GACTGCCA,0.107
11,GTGTTTGA,0.301
12,TCGAGCGA,-0.0486
13,TAATTAAA,0.173
14,CTTGAAAC,0.479
15,CAAACGAC,0.128
16,GGGCCCCA,-0.146
17,ATAGCATA,-0.011
18,GATGAAAC,0.494
19,ACCCGACA,0.0405
20,GGTTACAC,-0.0834
21,GAAACCAC,0.164
22,AACAATAC,0.0824
23,CCGCTAAG,0.109
24,ATCCTTTG,0.0895
25,CAAACGCG,0.292

row,Sequence,PBM E-score
1,AAGAAACA,0.285
2,ATGGGAAG,-0.0232
3,AGTGAAAG,0.126
4,GGTTTCGA,0.193
5,AAAAATTC,0.224
6,ATTTAAAC,0.207
7,GAACCGGA,-0.0365
8,CATTAAAC,0.191
9,AATACAAA,0.265
10,CGCCTAGA,-0.0727
11,CGGATGAA,0.268
12,CTTTATTA,0.112
13,GTATTTCA,0.1
14,CAAATACC,0.185
15,GGCAAAAA,0.346
16,AACTATTC,0.264
17,AGCTCAGC,-0.398
18,TCGTAAAA,0.279
19,GATTCGAC,0.12
20,TGATCAAA,0.156
21,CGCCCCTA,0.214
22,CACCTTCC,0.0254
23,AAGAAAAT,0.254
24,TAGAGAAA,0.0197
25,TGATTTAA,0.266

row,Sequence,PBM E-score
1,TCATTACA,0.18
2,AATAAAAA,0.229
3,AAACATAA,0.306
4,ACTAGAAC,-0.0111
5,CAAACGCC,0.0326
6,GTCTGATA,0.16
7,AAACAACC,0.277
8,AAAGTTTC,0.329
9,ACCTGTCA,0.0912
10,CCAAACCA,0.0357
11,GCCAATGA,-0.228
12,CTAACGCA,-0.0702
13,CGTTAGGC,-0.0275
14,CGTTTCAA,0.46
15,ATAAGCAA,0.148
16,ACAAGCGG,0.106
17,CTTTAGCC,-0.029
18,CAGAAAAG,0.186
19,AGCTTGAG,-0.164
20,TATCGAAA,0.258
21,ATGGTTTG,0.0887
22,GCCTAAAC,-0.125
23,CAAACTTC,0.124
24,GCGATGCA,-0.234
25,AAAATTAT,0.337

row,Sequence,PBM E-score
1,GGTGGGGA,0.318
2,GCGAAACA,0.134
3,CGTAACAG,0.205
4,AGTCTAGC,-0.223
5,GCTTAAAA,0.31
6,AAAAGTGA,0.267
7,AACTGAAC,0.0813
8,GCATGAAA,0.318
9,ATAATAAA,0.255
10,CTTGAGTA,-0.208
11,CAGGTTCA,-0.0316
12,ACAAACAG,0.125
13,GACTATCA,-0.0567
14,AACGAAAC,0.314
15,CAAGTTTC,0.254
16,AAGTTCGT,-0.226
17,CTACCGAA,-0.131
18,ACCTCCCC,0.161
19,AACATAAC,0.0575
20,AAAGGGAT,0.00067
21,AGTTTTGG,0.104
22,TCTTAAAA,0.156
23,GTTCGCTA,-0.0318
24,ATTTTCAA,0.193
25,GTGTATTA,0.25

row,Sequence,PBM E-score
1,GCCTATTA,0.0234
2,GAAACGCC,0.288
3,TAAGCCAA,0.00854
4,ACCTAAAT,0.11
5,AGGTAGCC,-0.26
6,ACATTAAA,0.196
7,CCAGAGTA,0.03
8,CATTGAAA,0.247
9,CGCAATCA,0.0872
10,AACAACTA,-0.00598
11,CTAATAAA,0.145
12,CCCACCCC,0.391
13,GCCTAAGC,-0.358
14,AACCAAAA,0.324
15,CGAAACAC,0.348
16,ATATTCAT,0.227
17,CGAACGCG,0.0317
18,ATTTAAGG,0.00576
19,AGGTTTCC,-0.0692
20,GTCTAACA,-0.0889
21,CGAAACCA,0.209
22,CTGTAATA,0.119
23,TTATTAAA,0.321
24,TGGTGACA,0.048
25,ATTCGAAT,0.268

row,Sequence,PBM E-score
1,AGTTGAAA,0.19
2,AATGTTAA,0.102
3,ACTTGGAT,0.0871
4,CTATCGCA,-0.0857
5,AACATAAA,0.249
6,ATGTGTCA,0.119
7,ACTGTGAA,0.27
8,CAATGGGA,-0.134
9,GTTTAAAC,0.214
10,AGCAGTTG,-0.126
11,AACTATTA,0.0788
12,CACAAGGG,-0.194
13,CCTTTTCG,0.19
14,AACTCAGC,0.109
15,CGAGTCAC,-0.0334
16,ACCCGCGG,0.176
17,CAGAATAC,0.0945
18,AAAATGAC,0.121
19,ATTCCACG,-0.0633
